Measured values published in PubChem BioAssay.
Calls of active or inactive are those of the source.

Assays:
[1] = compounds binding Alexa647 anti-His antibody – biochemical, small-molecule microarray, 635 nm fluorescence, artefact control for SMM control protein annotation, primary screen (AID 1128); conditions: higher = more signal;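 note: score merges feature fluorescence with signal-to-noise for each printed compound spot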
[2] = tested on: Human papillomavirus type 1a E7 protein (residues 1-88); assay: HPV1a E7 small-molecule binders, primary screen, biochemical, small-molecule microarray, residues 1-88, 635 nm (AID 1129); conditions: small-molecule microarray binding, fluorescence 635 nm; higher = more signal
[3] = target: Focal adhesion kinase 1 (Homo sapiens) (UniProt Q05397); assay: PTK2 protein binding on printed compound slides – biochemical, small-molecule microarray, 635/667 nm fluorescence, BSA, DTT, primary screen (AID 1130); conditions: 635 nm fluorescence, higher = more signal;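 note: composite of spot emission at 667 nm and signal to noise over triplicate slides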
Focal adhesion kinase 1 (Homo sapiens), sequence (Q05397 whole entry, looked up): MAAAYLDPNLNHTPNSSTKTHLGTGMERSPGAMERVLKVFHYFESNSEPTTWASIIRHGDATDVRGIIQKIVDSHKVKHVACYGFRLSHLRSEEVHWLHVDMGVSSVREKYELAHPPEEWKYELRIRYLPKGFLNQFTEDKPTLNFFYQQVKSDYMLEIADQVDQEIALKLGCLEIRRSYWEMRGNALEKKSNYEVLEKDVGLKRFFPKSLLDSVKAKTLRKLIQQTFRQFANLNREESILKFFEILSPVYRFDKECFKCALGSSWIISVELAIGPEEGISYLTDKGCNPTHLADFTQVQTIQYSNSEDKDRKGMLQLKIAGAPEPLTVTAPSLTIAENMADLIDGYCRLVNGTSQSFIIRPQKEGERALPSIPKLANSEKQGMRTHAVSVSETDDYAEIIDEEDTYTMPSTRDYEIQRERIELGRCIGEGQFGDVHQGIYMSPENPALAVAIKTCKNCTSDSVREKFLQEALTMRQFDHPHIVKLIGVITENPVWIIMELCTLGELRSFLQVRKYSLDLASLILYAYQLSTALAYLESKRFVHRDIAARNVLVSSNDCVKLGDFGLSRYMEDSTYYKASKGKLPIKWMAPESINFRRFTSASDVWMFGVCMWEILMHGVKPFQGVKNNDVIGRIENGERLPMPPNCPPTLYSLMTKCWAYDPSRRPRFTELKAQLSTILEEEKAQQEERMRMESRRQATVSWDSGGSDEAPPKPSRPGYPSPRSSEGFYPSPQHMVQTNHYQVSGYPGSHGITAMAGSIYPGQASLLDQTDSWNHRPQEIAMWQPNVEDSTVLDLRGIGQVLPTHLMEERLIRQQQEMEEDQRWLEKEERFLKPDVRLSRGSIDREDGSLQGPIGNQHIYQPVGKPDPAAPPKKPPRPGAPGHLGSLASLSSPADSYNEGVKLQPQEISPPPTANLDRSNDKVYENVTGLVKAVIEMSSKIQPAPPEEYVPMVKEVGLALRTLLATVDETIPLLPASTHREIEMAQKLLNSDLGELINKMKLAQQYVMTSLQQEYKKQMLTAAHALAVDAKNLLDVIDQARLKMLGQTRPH

[4] = tested on: Fibrinogen (Alexa647-labelled); assay: Alexa647-fibrinogen binding to printed small molecules – biochemical, small-molecule microarray, 635/667 nm fluorescence, artefact control for SMM control-protein annotation, profiling panel (AID 1131); conditions: fibrinogen-A647 binding fluorescence, higher = more signal;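 note: z-score merges 667 nm fluorescence with per-spot signal-to-noise over triplicate slides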
[5] = target: Follistatin (Homo sapiens) (UniProt P19883); assay: FST protein binding to printed compounds – biochemical, small-molecule microarray, 635/667 nm fluorescence, primary screen (AID 1132); conditions: 635 nm fluorescence, higher = more signal
Follistatin (Homo sapiens), sequence (P19883 whole entry, looked up): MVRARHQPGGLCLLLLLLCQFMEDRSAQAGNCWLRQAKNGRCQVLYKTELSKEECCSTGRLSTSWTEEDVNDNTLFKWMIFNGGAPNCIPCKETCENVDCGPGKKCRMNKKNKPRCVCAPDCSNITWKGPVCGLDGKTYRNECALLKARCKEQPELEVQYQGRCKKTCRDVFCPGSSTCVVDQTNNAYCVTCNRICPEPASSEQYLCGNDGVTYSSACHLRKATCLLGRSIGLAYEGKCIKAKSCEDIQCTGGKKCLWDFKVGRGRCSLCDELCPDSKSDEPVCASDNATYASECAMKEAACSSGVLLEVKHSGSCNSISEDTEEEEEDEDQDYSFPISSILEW

[6] = target: Fibroblast growth factor 2 (Homo sapiens) (UniProt P09038); assay: basic fibroblast growth factor binding to printed compounds – biochemical, small-molecule microarray, 635/667 nm fluorescence, primary screen (AID 1133); conditions: FGF2, fluorescence 635/667, higher = more signal
Fibroblast growth factor 2 (Homo sapiens), sequence (P09038 whole entry, looked up): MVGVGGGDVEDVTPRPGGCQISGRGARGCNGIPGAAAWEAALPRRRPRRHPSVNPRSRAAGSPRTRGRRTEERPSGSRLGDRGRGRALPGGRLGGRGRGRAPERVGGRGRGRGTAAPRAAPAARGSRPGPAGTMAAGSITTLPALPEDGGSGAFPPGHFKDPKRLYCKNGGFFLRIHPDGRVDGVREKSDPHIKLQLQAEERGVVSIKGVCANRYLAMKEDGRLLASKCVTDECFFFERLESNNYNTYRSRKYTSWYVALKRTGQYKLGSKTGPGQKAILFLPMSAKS

[7] = JC-1 mitochondrial potential readout, lung cancer cells – cell-based, A549, JC-1 fluorescence, basal, 24 h, 100 nL, profiling panel (AID 1138); conditions: higher = more signal;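 note: A549 lung adenocarcinoma cells under basal conditions with no added stimulus; test concentration not given here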
Lefty1 = Lefty1 protein binding to printed compounds – biochemical, small-molecule microarray, 635/667 nm fluorescence, primary screen (AID 1139); conditions: fluorescence 635/667, higher = more signal
[8] = tested on: wheat germ agglutinin (Triticum aestivum), Alexa647-labelled; assay: Alexa647-WGA lectin binding to printed small molecules – biochemical, small-molecule microarray, 635/667 nm fluorescence, artefact control for SMM control-protein annotation, profiling panel (AID 1140); conditions: WGA-A647 binding, 635 nm fluorescence, higher = more signal;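 note: score merges 667 nm feature emission with signal to noise over triplicate slides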
[9] = target: Luciferin 4-monooxygenase (Photinus pyralis) (UniProt P08659); assay: inhibition of purified Photinus pyralis luciferase – biochemical, luminescence, purified enzyme, 2006 set, primary screen (AID 1141); conditions: purified firefly luciferase, SteadyGlo luminescence, 30 min; higher = more signal, called active from +8 up or from −8 down;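 note: cell-free assay with purified firefly luciferase at 100 ng per well in PBS; test concentration not given here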
Luciferin 4-monooxygenase (Photinus pyralis), sequence (P08659 whole entry, looked up): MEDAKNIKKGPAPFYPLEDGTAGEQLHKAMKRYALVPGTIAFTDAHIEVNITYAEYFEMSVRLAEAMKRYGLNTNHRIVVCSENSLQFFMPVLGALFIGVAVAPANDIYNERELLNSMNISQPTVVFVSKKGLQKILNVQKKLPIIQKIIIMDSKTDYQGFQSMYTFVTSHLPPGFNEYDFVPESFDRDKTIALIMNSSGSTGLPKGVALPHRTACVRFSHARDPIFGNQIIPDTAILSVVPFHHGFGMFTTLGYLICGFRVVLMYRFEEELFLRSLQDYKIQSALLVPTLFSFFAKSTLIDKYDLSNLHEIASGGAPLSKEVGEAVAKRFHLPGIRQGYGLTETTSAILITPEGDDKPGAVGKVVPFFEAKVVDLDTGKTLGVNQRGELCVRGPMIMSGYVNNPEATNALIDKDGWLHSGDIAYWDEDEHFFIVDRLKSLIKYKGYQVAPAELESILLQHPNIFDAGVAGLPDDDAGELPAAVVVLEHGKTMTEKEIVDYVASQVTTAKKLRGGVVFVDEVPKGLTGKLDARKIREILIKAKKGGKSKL

| Structure (SMILES) | composite z-score [1] | composite z-score [2] | composite z-score [3] | composite z-score [4] | composite z-score [5] | composite z-score [6] | z-score [7] | composite z-score (Lefty1) | composite z-score [8] | z-score [9] |
| --- | --- | --- | --- | --- | --- | --- | --- | --- | --- | --- |
| COc1ccc(C#Cc2ccc3c(c2)[C@]2(C(=O)N3)[C@H](c3ccc(OCCO)cc3)N3[C@H](c4ccccc4)[C@H](c4ccccc4)OC(=O)[C@H]3[C@@H]2C(=O)N2CCc3cc(OC)c(OC)cc3C2)cc1 | 0.78 | 1.18 | 0.946 | 0.532 | 1.44 | 1.49 | -1.14 | 1.17 | 0.863 | -0.922 (inactive) |
| O=C1C2C=CC(C(O)c3cc(C(F)(F)F)cc(C(F)(F)F)c3)N(Nc3ccccc3F)C2C(=O)N1c1ccccc1 (stereo not given) | -0.102 | 1.21 | 0.76 | 0.847 | 0.21 | -0.215 | -1.58 | -0.173 | 0.416 | 0.668 (inactive) |
| C=C[C@@H](OC)[C@H](OC(=O)Nc1ccc(SC)cc1)c1ccc(OCCO)cc1 | 2.02 | 0.815 | 0.317 | 0.951 | 1.17 | 0.377 | -1.48 | 0.545 | 0.653 | -2.25 (inactive) |
| C=C(/C(=C/C[C@@H](OC(C)=O)c1ccc(CO)o1)c1cc(C(=O)OC)ccc1OC)C(C)C | 1.54 | 0.659 | 0.571 | 0.0384 | 0.913 | 0.682 | -0.237 | 0.564 | 0.427 | -3.52 (inactive) |
| C=CC1c2cc(O)c(OC)cc2CCN1Cc1ccc([N+](=O)[O-])o1 (stereo not given) | 3 | -0.354 | -0.426 | 0.66 | 0.138 | -0.0471 | 1.3 | -0.807 | 1.39 | -1.6 (inactive) |
| COCC1=C2[C@@H](CCc3ccccc3)OB(O)C[C@@H]2[C@@H]2C(=O)N(C)C(=O)[C@@H]2C1 | 0.0751 | 0.003 | 0.164 | 0.353 | 0.309 | 0.833 | -0.0837 | 0.0961 | -0.098 | -0.171 (inactive) |
| C=CCC(OC(C)=O)[C@@H]1[C@@H](N(Cc2ccc(-c3ccccc3)cc2)C(=O)Cc2ccc(F)cc2)c2cc(OCCCO)ccc2N1C(=O)Cc1ccc2ccccc2c1 (stereo not given in full) | -0.631 | -0.0842 | 0.318 | -0.198 | 0.305 | -0.0712 | 1.85 | -0.0639 | 0.139 | -1.2 (inactive) |
